D2 ag-1: Beta-Arrestin HTS for Positive Allosteric Modulators of the Human D2 Dopamine Receptor: Agonists. D(2) dopamine receptor (Homo sapiens), P14416. DiscoveRx PathHunter D2 beta-arrestin, luminescence, 90 min; 100% = 57 uM dopamine signal. activation, % (concentration not given with the values). 0.084% of 360,000 active; in the data active = activation above about 40%; inconclusive = between about 15% and that limit
Target sequence (P14416 whole entry, looked up): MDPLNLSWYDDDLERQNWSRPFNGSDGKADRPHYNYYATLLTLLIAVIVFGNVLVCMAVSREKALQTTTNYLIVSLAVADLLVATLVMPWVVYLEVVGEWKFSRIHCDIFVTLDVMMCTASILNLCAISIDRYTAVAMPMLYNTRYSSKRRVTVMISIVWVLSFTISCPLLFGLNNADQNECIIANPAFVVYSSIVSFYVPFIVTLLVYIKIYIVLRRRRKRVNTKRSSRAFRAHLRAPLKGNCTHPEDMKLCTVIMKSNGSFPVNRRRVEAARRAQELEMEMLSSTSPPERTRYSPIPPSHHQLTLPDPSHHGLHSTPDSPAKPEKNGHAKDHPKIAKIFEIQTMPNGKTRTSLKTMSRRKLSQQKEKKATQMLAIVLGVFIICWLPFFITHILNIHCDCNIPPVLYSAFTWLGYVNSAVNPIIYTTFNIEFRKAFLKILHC
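DiscoveRx PathHunter D2 beta-arrestin cells (2,100/well) attached overnight, then compound-stimulated 90 min at 37 C in HBSS/10 mM HEPES/0.1% Tween-20 buffer; beta-galactosidase complementation read by luminescence after 1 h at ambient temperature. Dopamine 57 uM final (EC100) as control.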
D2 antag: HTS Assay for Allosteric Antagonists of the Human D2 Dopamine Receptor: Primary Screen for Antagonists; 2% of 340,000 active; D(2) dopamine receptor (Homo sapiens), P14416; AID 485344, 2010; HEK293 TREx D2 cells, calcium flux, dopamine EC80; inhibition, % at 10 µM; in the data active = inhibition above about 30%; inactive = below that, where a call was filed; note: 0% is about no effect
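Calcium flux kinetic readout in an inducible HEK293 TREx D2 line plated overnight at 30 C. After 180 s compound exposure, an EC80 dopamine challenge follows with another 180 s kinetic read to detect antagonism.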
D2 PAM-1: HTS Assay for Positive Allosteric Modulators of the Human D2 Dopamine Receptor: Primary Screen for Potentiators; 0.34% of 340,000 active; HEK293 T-REx D2, calcium flux, EC20 dopamine potentiation; D(2) dopamine receptor (Homo sapiens), P14416; potentiation, % at 10 µM;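 active = potentiation over 3 SD above the plate norm, cut at about 30% in these data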; note: 0% is about no effect
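Tetracycline-induced HEK293 T-REx cells force-coupled to calcium signalling expressed D2; compounds were pin-added after a 10 s baseline, read kinetically 180 s, then an EC20 dopamine challenge followed with a further 180 s calcium read.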
D2 ag-2: HTS Assay for Allosteric Agonists of the Human D2 Dopamine Receptor: Primary Screen for Agonists. D(2) dopamine receptor (Homo sapiens), P14416. activation, % at 2 µM. 0.53% of 340,000 active. AID 485358, 2010. HEK293 T-REx D2 cells, calcium flux agonist mode;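 active = activation over 3 SD above normal in the single-dose calcium agonist read, cut at about 30% in these data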; note: 0% is about no effect
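In this primary screen, compounds producing a positive calcium signal within 180 s of addition to tetracycline-induced, force-coupled HEK293 Trex D2 cells are flagged; cells are dye-loaded with a no-wash calcium kit beforehand.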
D2 PAM-2: Beta-Arrestin HTS for Positive Allosteric Modulators of the Human D2 Dopamine Receptor: Potentiators; D(2) dopamine receptor (Homo sapiens), P14416; DiscoveRx D2 beta-arrestin cells, luminescence, 90 min; 100% = 57 uM dopamine signal; potentiation, % (test concentration not listed); 0.23% of 360,000 active; AID 624464, 2012; in the data active = potentiation above about 50%; inconclusive = mostly about 30% to 49%
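PathHunter beta-arrestin assay in DiscoveRx D2 cells. Compounds were added with an EC20 of dopamine (50 nM final) for 90 min at 37 deg C. Luminescence was read 1 h after detection reagent, with 57 uM dopamine as the EC100 control.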
An asterisk follows results filed as active; ? = inconclusive; . = no result given. The list is not random: actives were taken first. Their share in the collection is about 2.4%.

SMILES	D2 ag-1	D2 antag	D2 PAM-1	D2 ag-2	D2 PAM-2
Cc1cc(Nc2ccc(F)cc2)n2c(nc3ccccc32)c1C#N	.	.	12.4	2.3	.
CC(C)(C)c1ccc(NC(=O)c2ccccc2)c([N+](=O)[O-])c1	-3.1	15.4	33.0*	2.8	-6.0
COc1ccc(-c2nnc(SCCC(=O)O)n2C)cc1OC	0.7	34.4*	9.1	0.0	-9.0
CC(C)C(c1nnnn1Cc1ccc(F)cc1)N1CCN(C2CCCC2)CC1 (centres undefined)	-4.4	55.9*	8.4	0.0	-3.0
Cc1cc(-c2ccccc2)nc(N(C)NC(=O)c2c(F)cccc2F)c1S(C)(=O)=O	-3.5	-12.5	10.0	0.6	-0.3
O=C1CCCc2c1cc(C(=O)O)c(=O)n2-c1ccccc1	-1.9	6.6	-3.7	-0.3	3.3
Cc1ccc(OCCn2ccc(=O)[nH]c2=O)cc1C	-1.5	-12.5	4.9	0.9	-3.6
O=C1CN(C(=O)COC(=O)c2ccc(N3CCCCCC3)c([N+](=O)[O-])c2)c2ccccc2N1	-0.3	-3.8	0.5	0.1	-6.9
CCOC(=O)Cc1csc(NC(=O)COc2ccc3c(c2)CCC3)n1	-0.9	7.8	1.1	-2.0	-2.9
O=C(CCCCCn1c(=O)[nH]c2ccccc2c1=O)N1CCN(Cc2ccc3c(c2)OCO3)CC1	3.3	5.1	-16.6	34.7*	2.4
CCc1nc(SCC(=O)N2CCCc3ccccc32)c2oc3ccccc3c2n1	0.0	-8.8	8.7	1.3	-11.4
O=C(NCCCN1CCN(c2ccc(F)cc2)CC1)C1COc2ccccc2C1 (centres undefined)	.	.	-16.1	4.4	.
Nc1cc(=O)[nH]c(SCC(=O)Nc2cc(Cl)cc(Cl)c2)n1	-1.6	30.1*	-16.7	-0.6	-37.4
COc1cccc(C(=O)O/N=C(\N)c2ccccn2)c1	13.1	-7.8	-1.5	0.7	55.4*
CCOC(=O)c1c(C)nn(-c2ccc(NC(=O)/C=C/C(=O)O)cc2)c1C	0.5	-19.9	8.5	0.4	3.7
CCC(=O)Nc1cc2c3c(c1)CCN3C(=O)CC2	-4.5	32.9*	6.4	1.0	-7.2
COCCn1c(SCC(=O)Nc2cccnc2Cl)nc2ccccc21	-2.3	.	.	.	-2.4
CC(C)[C@H](Nc1ccc(S(=O)(=O)N2CCOCC2)cc1[N+](=O)[O-])C(=O)OCC(N)=O	0.8	-0.3	-1.2	-0.2	-1.1
Cc1ccc(Cl)cc1N1CCN(C(=O)c2ccc3c(c2)N(Cc2ccccc2)CCS3)CC1	.	.	5.3	0.3	.
COC(=O)c1ccccc1NC(=O)c1cc2cc(C)ccc2n1C	.	.	-5.2	.	.
CC1CCCCN1Cc1c(C#N)c2ccccc2n1C (centres undefined)	-8.1	40.2*	-37.1	0.7	-40.2
O=C1CC(N2CCN(c3ccccc3Cl)CC2)C(=O)N1c1ccccc1 (centres undefined)	-1.8	-8.0	3.9	0.2	-4.2
Cc1ccccc1NC(=S)N(CCN(C)C)C(C)c1ccco1 (centres undefined)	1.5	-6.7	-0.5	1.4	-23.6
COc1ccccc1-n1c(SCC(=O)NC2CCS(=O)(=O)C2)nc2cc([N+](=O)[O-])ccc21 (centres undefined)	-0.1	-17.6	-4.9	0.2	-1.4
COc1ccc(N2CCN(CC(=O)N3N=CCC3c3ccccc3)CC2)cc1 (centres undefined)	0.2	12.7	-3.0	0.1	-3.2
SMILES	D2 ag-1	D2 antag	D2 PAM-1	D2 ag-2	D2 PAM-2
CC1CCCN(Cc2ccc(OCc3ccccc3)cc2)C1 (centres undefined)	0.1	46.3*	-13.9	-0.6	-34.6
COc1cc(N=c2ssnc2Cl)cc(OC)c1	-8.4	9.7	34.8*	-2.4	-12.5
CC(C)(C)c1cc(OC(=O)c2ccncc2)ccc1O	8.9	.	0.2	.	69.4*
O=C(Nc1ccc(N2CCOCC2)cc1)C1CC(=O)N(c2ccc(F)cc2)C1 (centres undefined)	-5.0	3.3	7.9	-0.1	-0.6
O=C(CN1CCN(c2ccccn2)CC1)Nc1ccc(F)cc1	11.4	5.6	5.9	0.2	-6.9
O=C(NCCSc1c[nH]c2ccccc12)C1CC1	-1.2	36.4*	-18.6	-1.4	1.2
Cc1ccc(-c2cnc3c(c2)C(=O)N([C@H](C)CO)C[C@H](C)[C@@H](CN(C)Cc2ccccc2F)O3)cc1	-11.5	.	.	.	-8.0
CN(C(=O)c1ccc(C#N)cc1)c1nnc(-c2ccccn2)s1	-3.8	24.8	11.8	-0.8	-20.5
COC(=O)c1c(-c2ccc(SC)cc2)sc2ccccc12	-0.8	-1.7	13.5	2.2	12.8
COc1ccc(C)cc1S(=O)(=O)N(C)CC(=O)NCc1ccncc1	-0.5	32.8*	7.7	0.2	-2.0
Cc1ccc(S(=O)(=O)Nc2c(C)nc3nc(C)[nH]n3c2=O)c(C)c1	1.3	35.5*	-13.3	0.6	-4.6
N#C/C(=C/c1ccc(N2CCOCC2)o1)C(=O)Nc1ccccc1	0.3	9.5	7.7	39.8*	-8.0
COc1cc2c(c(OCC(=O)NC(C)C)c1)C(=O)O[C@@H](C)CCCC(=O)CCCCC2	-7.9	9.1	-3.3	0.4	-1.6
CC1(C)C(=S)N(Cc2ccccc2)c2ccccc21	6.4	0.6	-2.9	-1.0	62.5*
CC(COc1ccccc1)N1CCC(CO)(CCc2ccccc2)CC1 (centres undefined)	-0.6	51.5*	-17.1	17.4	-15.2
CC(CN(C)C)CN1c2ccccc2Sc2ccccc21 (centres undefined)	-0.2	76.1*	-21.3	0.1	-32.5
O=C(c1ccc(Oc2ccccc2)cc1)c1nc2c(n1O)CCCC2	4.7	31.1*	4.5	0.3	1.3
CCCCOC(=O)/C=C\C(=O)OCCCC	-5.0	-12.3	16.2	-1.1	-2.1
C=CCNc1nc(N2CCCCC2)c(C#N)c2c1CN(Cc1ccccc1)CC2	-4.8	72.4*	-13.2	0.2	-43.5
C=CCn1c(SCC(=O)NCCOC)nnc1-c1cc2c(s1)CCC(CC)C2 (centres undefined)	0.2	-4.1	0.8	-0.6	-0.1
O=C(Nc1ccc(O)cc1C(=O)O)c1cccs1	-0.6	34.6*	25.2	0.0	9.5
COC(=O)CN1C(=O)C(C)(C)Oc2ccc(C(=O)Nc3ccccc3F)cc21	2.7	18.5	31.1*	-0.7	-2.6
